Screening data (PubChem BioAssay)
Rows were chosen to be rich in hits. Some 21% of all compounds tested hit in one or more screens of this group.
ClpP mod = qHTS Assay for Activators of ClpP; Potency, µM (top dose mostly 57.5 µM); purified B. subtilis ClpP, FRET peptide cleavage, 20 min; ATP-dependent Clp protease proteolytic subunit (Bacillus subtilis (strain 168)), P80244; actives 1.9% (n = 340,000); AID 651965, 2013; active = well fitted falling curve with a large enough effect; inconclusive = small, poorly fitted or top-dose-only effect; inactive = no such curve, though single readings can be large or run the other way; also: the source files actives as falling curves though it sought activators and does not explain the sign; nearly all actives have a fitted effect of over 65% in size
Target sequence (P80244 whole entry, looked up): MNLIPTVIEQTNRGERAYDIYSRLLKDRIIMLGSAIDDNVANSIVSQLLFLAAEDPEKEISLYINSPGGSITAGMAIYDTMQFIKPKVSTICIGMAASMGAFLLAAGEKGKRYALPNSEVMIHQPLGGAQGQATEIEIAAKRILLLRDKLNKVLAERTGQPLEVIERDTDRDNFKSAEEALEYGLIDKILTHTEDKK
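FRET quenching reversal measured ClpP activation: 10 microg/mL B. subtilis ClpP at pH 8 with the FRET-FV decapeptide, read at 430 nm after 320 nm excitation. The 20-min minus 0-min signal was scaled between DMSO/no-enzyme wells and ADEP (5.8 microM final).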
TDP1 cell noCPT = qHTS for Inhibitors of human tyrosyl-DNA phosphodiesterase 1 (TDP1): qHTS in cells in absence of CPT; DT40 Tdp1-/- hTDP1 cells, no CPT, ATP luminescence, 48 h; Potency, µM (highest dose often 46.2 µM), most hits filed as inhibitors; actives 15% (n = 420,000); AID 686978, 2013; also: nearly all actives have a fitted effect of over 55% in size
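DT40 Tdp1-/-;hTDP1 cells, no CPT (DMSO vehicle only), 400 cells/well; compounds pin-transferred; ≥48 hr, 37 °C; CellTiter-Glo 30 min RT dark, luminescence read.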
DRD3 agonist = qHTS of D3 Dopamine Receptor Agonist: qHTS. AID 652048, 2013. max activation, %. actives 0.58% (n = 410,000). D3R DiscoveRx beta-arrestin cells, luminescence, 90 min. D(3) dopamine receptor (Homo sapiens), P35462; in the data active = max activation above about 30%
Target sequence (P35462 whole entry, looked up): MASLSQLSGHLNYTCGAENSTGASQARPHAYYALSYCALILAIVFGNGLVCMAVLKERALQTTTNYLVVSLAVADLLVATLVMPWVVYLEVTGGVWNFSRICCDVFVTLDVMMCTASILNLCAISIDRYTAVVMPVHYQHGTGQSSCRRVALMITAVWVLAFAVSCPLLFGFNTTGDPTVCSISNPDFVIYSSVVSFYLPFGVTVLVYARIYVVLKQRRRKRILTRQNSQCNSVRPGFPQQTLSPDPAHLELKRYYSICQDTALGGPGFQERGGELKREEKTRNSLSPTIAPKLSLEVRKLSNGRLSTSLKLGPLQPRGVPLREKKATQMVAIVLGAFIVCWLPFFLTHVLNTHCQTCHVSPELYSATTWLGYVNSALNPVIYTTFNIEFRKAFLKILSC
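Cells at 1500/well, incubated overnight, then treated with pinned compounds (dopamine as control) for 90 min at 37 degrees C. DiscoveRx reagent added for 30 - 60 minutes at room temperature; luminescence read.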
D3 antag = qHTS of D3 Dopamine Receptor Antagonist: qHTS | D(3) dopamine receptor (Homo sapiens), P35462 | D3R cells, DiscoveRx beta-arrestin luminescence, antagonist mode; hits give low values | max response, negative = inhibition, % | actives 2.5% (n = 360,000); in the data active = max response below about -50%; inconclusive = no clear call, values can overlap the other calls
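Cells expressing the human receptor were seeded at 1500 cells/well, incubated overnight at 37 degrees C in 5% CO2, then exposed to library compounds with dopamine controls for 90 minutes at 37 degrees C before luminescent detection.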
IL1B secr inh = qHTS for Inhibitors of Inflammasome Signaling: IL-1-beta AlphaLISA Primary Screen. THP-1 LPS/ATP IL-1B secretion, AlphaLISA, 16 h; hits give low values. activity change, % at 57.5 µM. actives 4.7% (n = 360,000); in the data active = activity change below about -50%; inconclusive = mostly about -30% to -49%
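Secreted IL-1B measured by AlphaLISA bead assay after 16 h compound exposure of THP-1 cells; compounds (final up to 57.5 uM) added 1 h before LPS (250 ng/mL) and ATP (1.25 mM) stimulation; lower signal means less secretion.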
DT40 TDP1 CPT = qHTS for Inhibitors of human tyrosyl-DNA phosphodiesterase 1 (TDP1): qHTS in cells in presence of CPT; chicken DT40 Tdp1-/-;hTDP1 cells + 20 nM CPT, ATP luminescence, 48 h; Potency, µM (doses to about 46.2 µM), hits mostly inhibitors; actives 12% (n = 420,000); also: nearly all actives have a fitted effect of over 55% in size
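Chicken DT40 Tdp1-/- cells stably complemented with human TDP1 were seeded at 400 cells/well in medium containing 20 nM camptothecin, exposed to pin-transferred compounds, and grown at 37 °C for at least 48 hr. Viability was read as ATP luminescence.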
Numbers stand for hits; 0 = inactive; ? = inconclusive; - = not tested or not shown. Unless noted, calls follow the shape of the dose curve; as a rule, active = well fitted inhibition curve with a large enough effect; inconclusive = small, poorly fitted or top-dose-only effect; inactive = flat fitted curve, though single readings scatter.

SMILES | ClpP mod | TDP1 cell noCPT | DRD3 agonist | D3 antag | IL1B secr inh | DT40 TDP1 CPT
C/C(CC(C)(C)C1CCCCC1)=N\NC(N)=S | 0 | 3.26µM | 0 | ? | -101.6 | 4.11µM
COc1ccc(-c2oc3ccc(N4CCOCC4)cc3c2C#Cc2ccc(N)cc2)cc1 | 0 | 6.5µM | 0 | 0 | 0 | 7.3µM
Clc1ccc(C2=NNC(=NCc3ccc4c(c3)OCO4)SC2)cc1 | 0 | 5.8µM | 0 | 0 | ? | 10µM
CCN1C(=O)[C@@H]2[C@@H](c3ccc(SC4CCCCC4)c(OC)c3)N3CCCC[C@@]3(C(=O)OC)[C@@H]2C1=O | 0 | ? | 0 | 0 | ? | 21µM
COc1ccc(NC(=O)CCSc2nc(-c3ccc(OC)cc3)cc(C(F)(F)F)n2)cc1 | 0 | 0 | 0 | - | - | 0
O=C(Nc1ccc2c(c1)OCO2)C1CCCN(S(=O)(=O)c2cccs2)C1 (stereo not drawn) | 0 | ? | 0 | 0 | 0 | 16µM
COc1ccc(Cl)cc1NC(=O)CN(C)C(=O)CN1C(=O)NC(C)(C)C1=O | 0 | 0 | 0 | 0 | 0 | 0
CC(C)CCNC(=O)COc1ccc2c3c(c(=O)oc2c1)CCC3 | 10µM | 0 | 0 | 0 | 0 | 0
COc1cccc(Cn2c(Oc3cc(C)cc(C)c3)nc3c2c(=O)n(C)c(=O)n3C)c1 | 0 | ? | 0 | - | - | ?
CCOC1=C2[C@@H](CN(S(=O)(=O)c3ccc(C)cc3)[C@H]2c2ccccc2F)[C@H]2C(=O)N(CC)C(=O)[C@H]2C1 | 0 | ? | 0 | 0 | 0 | ?
COc1ccccc1N1CCN(CC(O)COCCOc2ccc(Br)cc2)CC1 (stereo not drawn) | 0 | ? | 0 | -86.4 | 0 | 16.4µM
COc1ccc(-c2cccc([C@H]3[C@@H]4C=CCC[C@@]4(C)C(=O)N3Cc3ccccc3)c2)cc1 | 0 | 16µM | 0 | 0 | 0 | 23µM
Cc1cc2nc3c(=O)n(CCc4ccccc4)c(=O)[nH]c3nc2cc1N | - | 21µM | 0 | 0 | ? | 0
COc1ccc(CCNC(=O)/C=C/c2cc(OC)c(OC)c(OC)c2)cc1OC | - | ? | 0 | 0 | 0 | 0
NS(=O)(=O)c1ccc(CNC(=O)c2ccccc2SCC(=O)N2CCCC2)cc1 | 0 | ? | 0 | 0 | 0 | 0
CC(=O)N1CCOc2ccc(S(=O)(=O)N(C)c3cccc(C)c3)cc21 | 0 | ? | 0 | 0 | 0 | 0
COc1cccc(-n2c(-c3ccc(Cl)cc3)cc3c2CC(C)(C)CC3=O)c1 | 0 | ? | 0 | - | - | ?
Cc1ccc(S(=O)(=O)N2CCC(C(=O)N[C@@H](C)C(=O)NC3CCCCC3)CC2)cc1 | 0 | 0 | 0 | 0 | 0 | 0
C=C(C)[C@@H]1CC=C(C(=O)O)CC1 | 0 | 0 | 0 | 0 | 0 | 0
CC(C)=CCn1c2ccc(NC(=O)Nc3ccc(N(C)C)cc3)cc2c(=O)n1C | 0 | 18µM | 0 | 0 | 0 | ?
CCN1CCN(Cc2ccc(NC(=O)c3ccc(C)c(NC(=O)c4cc(-c5ccc(Br)cc5)n[nH]4)c3)cc2C(F)(F)F)CC1 | ? | ? | 0 | 0 | -58 | ?
O=C(COc1ccccc1F)Nc1ccc2nc(SCC(=O)N3CCOCC3)sc2c1 | 0 | 12µM | 0 | - | - | 18µM
COc1ccc(/C=C2\SC(=O)N(CCNC(=O)Cc3coc4cc(OC)ccc34)C2=O)cc1 | 0 | ? | 0 | 0 | 0 | ?
CCC1=NN2C(=N)/C(=C\c3ccc(OCCOc4ccc(NC(C)=O)cc4)cc3)C(=O)N=C2S1 | - | 0 | 0 | 0 | 0 | 0
CCn1nc(C)c(CN2CCCCC2C(=O)Nc2ccc(Oc3cccnc3)cc2)c1C (stereo not drawn) | 0 | 16.4µM | 0 | 0 | 0 | 9.2µM
SMILES | ClpP mod | TDP1 cell noCPT | DRD3 agonist | D3 antag | IL1B secr inh | DT40 TDP1 CPT
CCCn1c(NC(=O)c2cccc(S(=O)(=O)N3CCCC3)c2)nc2ccccc21 | ? | 13µM | 0 | 0 | -92 | 23µM
O=C(COc1ccc2oc3c(c2c1)CCCC3)Nc1ccc(Br)cc1 | 0 | ? | 0 | - | - | 14.6µM
Cc1ccc2nc(-c3cccc(NC(=O)CSc4ccc(Cl)cc4)c3)oc2c1 | 0 | 9.2µM | 0 | - | - | 26µM
N#CC1=C(N)Oc2n[nH]c(-c3cccs3)c2C1c1ccccc1C(=O)O (stereo not drawn) | - | 0 | 0 | 0 | 0 | 0
COc1cc(C(=O)NC2CCN(C)CC2)ccc1Nc1ncc2c(n1)N(Cc1ccccc1)CCC(=O)N2C | 0 | 5.2µM | 0 | 0 | 0 | 3.7µM
O=C(Nc1ccc(F)cc1F)Nc1ccc(F)cc1F | - | ? | 0 | 0 | 0 | 0
COc1cc(/C=C(\C#N)c2ccccn2)ccc1OCc1ccccc1 | 0 | ? | 0 | 0 | 0 | 0
O=C(CCN1CCN(c2ccccc2F)CC1)Nc1cccc(F)c1 | 0 | ? | 0 | -63 | 0 | ?
Cc1c(N=NC2=C(O)CC(C)(C)CC2=O)c(=O)n(-c2ccccc2)n1C | - | ? | 0 | -62.7 | 0 | ?
O=C(CCl)Nc1cccc(S(=O)(=O)NC2=NCCC2)c1 | 0 | 6.5µM | 0 | 0 | -99 | 8.2µM
COc1cccc2c1C(=O)/C(=C/c1ccc(N(C)C)cc1)C2 | 0 | ? | - | - | - | ?
CCOc1ccc(CN(C)C(=O)CNC(=O)C2CCCCC2)cc1 | - | 0 | 0 | 0 | 0 | 0
O=S(=O)(NCCN1CCOCC1)c1ccc(F)c(Cl)c1 | - | 16.4µM | 0 | 0 | 0 | 18.4µM
